Compound activity as filed in PubChem.
In the library only some 4.1% were active in any assay of this set; here they are far more common.
DAX1 inh-1: DAX1 (NR0B1) inhibition, primary screen; HEK293T StAR-luciferase reporter, SF-1/DAX-1 repression relief; inhibition, % at 6.8 µM; actives 1.1% (n = 370,000); AID 652010;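 active = inhibition above the mean over all tested compounds plus 3 SD, cut at about 3.6% in these data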;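 note: 0% = DAX-1 cells with DMSO and 100% = cells lacking DAX-1 with DMSO; higher inhibition means more luminescence from relief of DAX-1 repression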
DAX1 inh-2: inhibits human nuclear receptor DAX1. P51843. HEK293 Gal4-DAX1 luciferase reporter, luminescence. inhibition, % at 6.75 µM. actives 0.99% (n = 340,000);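 active = inhibition above the mean over all tested compounds plus 3 SD, cut at about 4.2% in these data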;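 note: 0% = DAX1-transfected cells with DMSO and 100% = empty-vector control cells with DMSO; inhibition shows as a rise in luminescence from relieved DAX1 repression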
Target sequence (P51843 207-470 limits assumed): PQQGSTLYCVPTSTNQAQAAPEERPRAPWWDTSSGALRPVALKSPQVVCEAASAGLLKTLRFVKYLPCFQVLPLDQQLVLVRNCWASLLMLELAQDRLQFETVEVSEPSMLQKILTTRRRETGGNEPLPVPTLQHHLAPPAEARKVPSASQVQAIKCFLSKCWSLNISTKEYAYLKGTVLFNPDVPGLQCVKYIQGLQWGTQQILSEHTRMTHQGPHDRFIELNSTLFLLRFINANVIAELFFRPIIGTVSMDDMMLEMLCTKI
hgDAF-12 ag: agonists of H. glycines DAF-12 nuclear receptor; HEK293 GAL4-hgDAF12 UAS-luciferase reporter, agonist luminescence; normalized to butyrate control; activation, % at 6.8 µM; actives 1.8% (n = 370,000);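 active = activation above a cutoff set at the mean of all screened compounds plus 3 SD, cut at about 10% in these data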;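 note: 0% = DMSO wells and 100% = sodium butyrate wells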
ssDAF12 agonist: activates DAF-12 receptor from parasite S. stercoralis | AID 652126 | activation, % at 6.8 µM | HEK293 ssDAF-12/GRIP1 lit1-tk-luc reporter, luminescence; % of 3 µM dafachronic acid response | actives 1% (n = 370,000);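 active = activation above the mean over all tested compounds plus 3 SD, cut at about 0.9% in these data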;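 note: 0% = DMSO-only wells and 100% = 3 µM delta7-dafachronic acid wells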
hcDAF-12 act: H. contortus DAF-12 activation, primary screen; HEK293 hcDAF-12 lit1-tk-luc reporter, luminescence; 0% DMSO, 100% Δ7-dafachronic acid; activation, % at 6.8 µM; actives 1.4% (n = 370,000);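 active = activation above the mean of all tested compounds plus 3 SD, cut at about 5.5% in these data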;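 note: 100% = response to 3 µM Δ7-dafachronic acid high control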
hgDAF12 conf: hgDAF-12 agonism, confirmation assay; shares compounds with hgDAF-12 ag; AID 743050; actives 80% (n = 3,300); activation, % at 6.8 µM; HEK293 GAL4-hgDAF12 luciferase reporter, agonist mode; percent of butyrate response;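 active = mean activation over triplicate wells above the hit cutoff derived from the earlier primary screen, cut at about 11% in these data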;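 note: 0% = DMSO low control and 100% = 2 mM sodium butyrate high control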
LXRb DAF12 ctr: counter-screen for DAF-12 agonists: agonists of human LXR-beta | shares compounds with hgDAF-12 ag | HEK293 Gal4-LXR luciferase reporter, 24 h | activation, % at 6.8 µM | 3,300 tested, under 10 active;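 active = mean activation of the triplicate above a set limit carried over from the primary screen, none filed active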
* hit, by the source's call; . = no result given.

SMILES	DAX1 inh-1	DAX1 inh-2	hgDAF-12 ag	ssDAF12 agonist	hcDAF-12 act	hgDAF12 conf	LXRb DAF12 ctr
COc1ccccc1-c1noc(-c2ccccc2)n1	3.7*	1.9	13.7*	0.7	5.3	18.8*	0.8
COc1cc(SC)ccc1C(=O)NCCOc1ccc(F)cc1	2.6	1.1	16.8*	-0.7	4.0	10.3	0.4
Cc1ccc(O)c(NC(=O)c2noc3c2CCCCC3)c1	0.8	0.6	3.5	-0.1	-0.4	.	.
O=C(CSc1nc2ccccc2nc1N1CCCC1)N1CCN(c2cccc(C(F)(F)F)c2)CC1	-0.4	.	-0.2	-1.2	-0.6	.	.
O=C(NC1=NCCS1)c1ccccc1F	0.1	.	0.3	-1.1	0.3	.	.
O=C(NCCC1=CCCCC1)Nc1ccc2nsnc2c1	3.8*	2.9	19.7*	0.0	5.9*	14.2*	0.7
COC(=O)C(Cc1ccc(O)cc1)NC(=O)c1ccccc1 (centres undefined)	-0.7	2.0	2.1	-0.7	0.3	.	.
O=C(Nc1ccc2ccccc2c1)C1CC2CCC1C2 (centres undefined)	.	.	15.2*	-0.3	3.0	12.2*	0.5
CCOC(=O)C1C(c2cccs2)NC(=O)NC1(O)C(F)(F)F (centres undefined)	0.1	0.5	24.2*	-0.4	-1.7	-1.1	-0.1
C/C(=N\NC(=O)c1ccc(C)cc1C)c1ccc(-n2ccnc2)cc1	0.8	0.1	13.6*	-1.1	3.4	0.2	0.0
COc1ccccc1OCC(=O)Nc1nc(C)c(C)s1	1.4	1.8	13.7*	0.5	2.4	12.2*	0.8
O=c1nc(N/N=C/C=C/c2ccccc2)cn[nH]1	2.3	-1.2	15.5*	-0.1	3.4	14.2*	0.9
COC(=O)C1CN(Cc2ccc(F)cc2)CCS(=O)(=O)N1Cc1cn(Cc2ccc(C)cc2)nn1 (centres undefined)	-0.3	.	-3.1	0.2	1.3	.	.
Cn1c(=O)oc2cc(S(=O)(=O)N3CCC(C(=O)N4CCN(c5ccccc5)CC4)CC3)ccc21	0.4	0.1	1.3	-2.1	-2.6	.	.
O=C(c1ccccc1)N1CCC(=O)N1c1ccccc1	0.3	1.4	3.5	-1.6	-1.1	.	.
CCC(C)NC(=O)c1ccc2c(Cl)c3c(nc2c1)CCC3 (centres undefined)	3.2	5.7*	17.8*	-0.5	-0.4	9.4	0.4
Cc1ccc2nc(-c3ccc(O)cc3)c(Nc3ccc4c(c3)OCCO4)n2c1	1.8	0.3	16.5*	-0.3	4.0	-0.5	0.0
CC(C)=CCC[C@@]1(C(=O)O)[C@@H]2C/C=C(\C)CC/C=C(\C)CC[C@H]1[C@]1(CC2)CO1	-0.2	.	-2.9	-0.6	1.4	.	.
Cc1ccccc1C(=O)NC1CCCCCCC1	1.6	2.4	14.6*	1.0*	3.6	12.2*	0.7
O=C(NCCc1ccccc1)OCc1cn(Cc2ccc(Cl)cc2)nn1	0.8	.	1.9	-0.7	-1.5	.	.
CCOc1ccc(CN(CCC#N)C(=S)NC(=O)c2ccccc2)cc1	-0.8	0.2	17.4*	-1.4	-2.0	-1.8	0.0
Nc1cc(Cl)nc(N/N=C/c2c(O)ccc3ccccc23)n1	2.1	2.6	15.4*	0.2	4.2	9.6	0.6
CCCNC(=O)c1oc2ccc3c(c2c1C)C(=O)CC(C)(C)O3	2.6	0.0	15.6*	0.5	2.6	12.5*	0.6
COC(=O)c1cccc(NC(=O)c2onc3c2CCCC3)c1	3.8*	1.1	17.1*	0.7	6.0*	17.7*	0.9
CCOc1ccc(-n2c(SCC(=O)Nc3ccc(S(=O)(=O)Nc4nccs4)cc3)nnc2-c2ccco2)cc1	1.1	.	-0.8	-1.4	-3.7	.	.
SMILES	DAX1 inh-1	DAX1 inh-2	hgDAF-12 ag	ssDAF12 agonist	hcDAF-12 act	hgDAF12 conf	LXRb DAF12 ctr
CC(=O)Nc1ccc(Oc2cnc3ccccc3n2)cc1	-0.7	-0.6	3.7	-1.3	-1.0	.	.
CC(=O)Nc1ccc2c(c1)C(=O)c1ccccc1C2=O	2.5	2.1	14.3*	0.5	6.5*	17.7*	0.8
N#CC1CC(c2ccccc2)=NN1c1ccccc1[N+](=O)[O-] (centres undefined)	1.1	0.7	15.9*	0.0	4.2	12.6*	0.5
COc1ccccc1NS(=O)(=O)c1cccc(C(=O)OCC(=O)Nc2cc(C)on2)c1	-0.2	-1.2	-1.2	-1.1	1.2	.	.
OCCNCc1ccc(-c2ccccc2)cc1	0.0	-0.5	3.1	-1.0	3.2	.	.
O=C(O)c1cc(NC(=O)C2CCCO2)cc(C(=O)O)c1 (centres undefined)	0.2	0.0	2.4	-1.5	2.0	.	.
O=C(NCCc1ccc(Cl)cc1)c1ccc2[nH]c(=O)c(=O)[nH]c2c1	-0.1	1.1	4.4	0.8	0.6	.	.
O=C(CSC1CCc2ccccc21)NNC(=O)Nc1ccc(Cl)cc1 (centres undefined)	0.8	.	16.2*	0.8	6.5*	7.7	0.2
Cc1ccsc1/C=C1\Oc2cc(O)ccc2C1=O	4.5*	2.1	24.0*	0.2	3.1	5.8	0.3
CCOC(=O)Cc1nc(N2CCN(C=O)CC2)c2c(C)c(C(=O)OCC)sc2n1	-0.2	.	3.2	-2.1	-2.7	.	.
O=C(NN/C(=N/S(=O)(=O)c1ccc(Cl)cc1)c1ccccc1)c1ccc(O)cc1	3.2	0.0	15.6*	-0.3	-0.6	9.4	0.5
Cc1nn(-c2ccccc2)c(/N=C/c2ccccc2O)c1-c1ccccc1	2.6	1.8	15.2*	0.0	1.6	11.4*	0.3
COCCN(CC(=O)Nc1ccccc1C(F)(F)F)C(=O)c1ccc(-n2cccn2)cc1	1.7	-0.6	-2.1	-0.6	-0.8	.	.
COc1ccc(OC)c(C=C2CCc3ccccc3C2=O)c1	-1.3	.	14.1*	-0.5	2.3	3.3	0.1
Cc1ccc(C(=O)/C=C/C(=O)c2ccc(C)cc2)cc1	-1.3	-0.3	2.5	-0.9	-1.5	.	.
O=C(O)c1cc(-c2ccc(N3CCOCC3)cc2)nn1-c1ccc(F)cc1F	-0.4	0.4	16.9*	-1.6	-0.6	0.5	-0.1
COc1ccc(S(=O)(=O)N2CCCCCC2)cc1NC(C)C(=O)Nc1ccc(NC(C)=O)cc1 (centres undefined)	-1.8	-0.6	-0.5	-0.6	-1.9	.	.
COc1cccc(CN2CCC(C(=O)Nc3ccc(-c4cccc(C)c4)cc3)CC2)c1O	-0.8	-1.7	-3.8	-1.9	-1.5	.	.
O=C(Nc1ccc(F)cc1)OCCCN1C(=O)CCC12CCCCC2	0.7	.	2.9	-1.1	-1.3	.	.
CCOC(=O)Cc1csc(NC(=O)c2cccs2)n1	0.0	-0.1	0.4	-1.4	-0.3	.	.
CNc1cncc(-c2ccc(CN(C)C)cc2)n1	4.0*	.	15.6*	-0.9	1.6	8.8	0.3
O=C(CS(=O)(=O)c1ccc(Cl)cc1)NCc1ccccc1	-2.0	0.5	2.0	-0.8	-0.7	.	.
COc1ccc(C(CNC(=O)c2oc3ccc(Br)cc3c2C)N2CCCCC2)cc1 (centres undefined)	0.8	-1.3	3.0	-0.8	-1.4	.	.
Nc1ccccc1C(=O)Nc1nccs1	0.9	0.6	1.3	-1.1	1.7	.	.
